Screening data (PubChem)
Shown are actives, neighbours in structure and some others; about 11% of the full set was active somewhere.
12-hLO inh: 12-hLO (ALOX12) enzyme inhibition; actives 0.12% (n = 150,000); Potency, µM (highest dose often 57.1 µM), for inactives: at the top dose activity change, negative = inhibition, hits mostly inhibitors; purified 12-hLO, xylenol orange hydroperoxide absorbance; P18054; active means well fitted curve in the direction sought with a large enough effect; inconclusive means small, poorly fitted or top-dose-only effect, or another doubt; inactive means no such curve, though single readings can be large; an effect the other way counts as inactive or inconclusive; further: potency means the concentration at half of the fitted maximal effect; nearly all actives have a fitted effect of over 55% in size
Target sequence (P18054 whole entry, looked up): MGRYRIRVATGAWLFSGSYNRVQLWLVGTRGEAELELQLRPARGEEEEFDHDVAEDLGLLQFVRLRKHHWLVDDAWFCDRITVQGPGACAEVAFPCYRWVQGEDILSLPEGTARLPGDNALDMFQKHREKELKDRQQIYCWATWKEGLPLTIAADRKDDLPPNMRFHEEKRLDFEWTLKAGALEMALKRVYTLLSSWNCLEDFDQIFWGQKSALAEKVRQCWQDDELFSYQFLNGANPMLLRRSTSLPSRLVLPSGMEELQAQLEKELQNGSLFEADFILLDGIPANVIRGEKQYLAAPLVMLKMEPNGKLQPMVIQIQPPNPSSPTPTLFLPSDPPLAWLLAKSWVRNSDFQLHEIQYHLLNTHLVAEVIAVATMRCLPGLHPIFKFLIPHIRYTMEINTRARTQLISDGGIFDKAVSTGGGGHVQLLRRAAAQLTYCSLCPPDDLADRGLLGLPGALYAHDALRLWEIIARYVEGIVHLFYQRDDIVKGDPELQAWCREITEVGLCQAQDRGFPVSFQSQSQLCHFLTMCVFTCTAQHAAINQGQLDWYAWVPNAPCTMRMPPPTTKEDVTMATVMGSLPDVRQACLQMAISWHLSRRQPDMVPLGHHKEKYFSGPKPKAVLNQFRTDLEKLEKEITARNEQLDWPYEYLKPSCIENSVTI
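Hydroperoxide output read as Fe(III)-xylenol orange absorbance, 573-to-405 nm ratio, after 30 min reaction with 40 uM arachidonic acid. Enzyme: 150 nM purified human 12hLO, 15 min compound preincubation; 25 mM Hepes pH 7.0, room temperature.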
IMPase cell inh: IMPase inhibition in cells; P97697; inhibition (IP1 accumulation), % at 46.1 µM; CHO-M1 cells, IP1 accumulation, HTRF TR-FRET ratio; AID 901; 120,000 tested, under 10 active; active means well fitted curve in the direction sought with a large enough effect in the signal ratio, not every such curve was filed as active; inconclusive means small, poorly fitted or top-dose-only effect, or a change in a side signal; inactive means no such curve, though single readings can be large or run the other way; the % refers to the signal ratio;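 further: cells stimulated with carbachol in lithium chloride buffer; plate controls were DMSO basal wells for no effect and reference inhibitor wells for full effect; higher means more IMPase inhibition seen as more IP1 and lower FRET ratio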
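Carbachol-driven Gq signalling in CHO-M1 cells (2000/well) generates IP1. Compounds that block IMPase raise IP1 and so reduce the FRET signal from Eu-anti-IP1 and d2-IP1 after a 10 min room-temperature lysis.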
IMPase Li cell: cell-permeable IMPase inhibitors with lithium potentiation; CHO-M1 cells, IP1 TR-FRET (IP-One), carbachol + lithium; Potency, µM (doses to about 59.4 µM), inactives show at the highest dose activity, negative = IMPase inhibition, most hits filed as inhibitors; actives 0.35% (n = 210,000); AID 1457; active means well fitted curve in the direction sought with a large enough effect; inconclusive means small, poorly fitted or top-dose-only effect, or another doubt; inactive means no such curve, though single readings can be large; an effect the other way counts as inactive or inconclusive;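 further: IP1 builds up when IMPase is blocked and the TR-FRET signal falls; potency means the concentration at half of the fitted maximal effect; plate controls were basal vehicle for no effect and high inhibitor control for full effect; nearly all actives have a fitted effect of over 50% in size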
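Steps: plate 2000 CHO-M1 cells per well and culture 16–30 h; add compound and lithium; incubate 30 min, 37C; add d2-IP1 tracer and Eu cryptate anti-IP1 antibody in lysis buffer; read after 10 min at room temperature.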
ALDH1A1 block: blocks purified human ALDH1A1 activity; Purified ALDH1A1, NADH fluorescence, propionaldehyde substrate; AID 1030; P00352; Potency, µM (series often up to 75.3 µM), without a hit: top-dose activity, negative = inhibition, usual class: inhibitors; actives 7.3% (n = 220,000);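 further: potency means the concentration at half of the fitted maximal effect; plate controls were no enzyme wells and a reference inhibitor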
HPGD inh: inhibitors of human 15-hydroxyprostaglandin dehydrogenase (HPGD); P15428; purified HPGD, NADH fluorescence kinetic, PGE2 substrate; Potency, µM, inactives show at the top dose activity change, negative = inhibition, actives largely listed as inhibitors; actives 4.3% (n = 150,000); AID 894; further: potency means the concentration at half of the fitted maximal effect
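20 nM HPGD preincubated 15 min at room temperature with compound in 50 mM Tris-HCl pH 8, 0.01% Tween 20. Started with 1 mM NAD+ and 30 uM prostaglandin E2; NADH fluorescence (360/450 nm) read 5 times over 30-s intervals, last minus first.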
PNC assembly inh: inhibitors of perinucleolar compartment assembly; AID 2417; actives 3.1% (n = 140,000); activity change (PNC), negative = inhibition, % at 10 µM; PC3M PTB-GFP, PNC prevalence imaging, 16 h; active compounds read low;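 active means readout at or below -70, meaning at least 70% loss of cells showing the perinucleolar compartment, a nuclear body marking cancer cells; inconclusive means readout between -30 and a set limit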;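 further: plate controls were DMSO wells for no effect and camptothecin positive control wells for full effect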
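Read-out is percentage of cells bearing a perinucleolar compartment, from automated 20x imaging of fixed, Hoechst-stained PC3M PTB-GFP cells. Cells were seeded 4 h, then exposed 16 h to compound (23 nl of library stock) in duplicate plates.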
An asterisk follows results filed as active; [ ] = dose if it differs, or a comment. Unless noted, the call rests on the fitted dose curve; in most records, active means well fitted inhibition curve with a large enough effect (not every such curve was filed as active); inconclusive means small, poorly fitted or top-dose-only effect, or another doubt; inactive means no such curve, though single readings can be large or run the other way. Unless noted, on the % scale 0 is the no-effect control and ±100 the full control effect.

What do the screens show for `COc1cccc(C2NC(=S)NC3=C2CCc2ccccc23)c1` (stereo not drawn)?
12-hLO inh: -1%; IMPase cell inh: -2; ALDH1A1 block: 0.22µM*; PNC assembly inh: 12

How did CC(C)(C)NC(=O)CSc1nc2ccc(NC(=O)CSc3nnnn3Cc3ccccc3)cc2s1 do in these assays?
12-hLO inh: -1%; IMPase cell inh: 8; IMPase Li cell: 18%[38.3 µM]; ALDH1A1 block: 4µM*; HPGD inh: 8.9µM*; PNC assembly inh: inconclusive

Results for NC(=O)SCC(=O)Nc1cccc(Cl)c1 ?
12-hLO inh: -2%; IMPase cell inh: 12; IMPase Li cell: 25%[38.3 µM]; ALDH1A1 block: 0.6µM*; HPGD inh: -22%; PNC assembly inh: -13

What do the screens show for `O=C(Cc1ccccc1Cl)Nc1nc2ccccc2[nH]1`?
ALDH1A1 block: 25µM*

Results for CCn1c(COc2ccc3c(c2)OCO3)nnc1SCC(=O)c1ccccc1 ?
12-hLO inh: -12%; IMPase cell inh: 5; IMPase Li cell: 19%[38.3 µM]; ALDH1A1 block: inconclusive; HPGD inh: 22µM*; PNC assembly inh: inconclusive

What do the screens show for `CCc1ccc(C(=O)NC(=S)Nc2ccc3c(c2)OCCO3)cc1`?
12-hLO inh: 14µM*; IMPase cell inh: -1; IMPase Li cell: 16%; ALDH1A1 block: 18µM*; HPGD inh: -15%; PNC assembly inh: 12

Results for COc1ccc(/C=N/NC(=O)c2nn(-c3ccccc3)c(=O)c3c(N)scc23)cc1 ?
12-hLO inh: inconclusive; IMPase cell inh: 8; IMPase Li cell: -3%[38.3 µM]; ALDH1A1 block: 28µM*; HPGD inh: 28µM*; PNC assembly inh: 77

Results for Cc1nn(-c2ccc(F)cc2)c(C)c1CN1CCN(CCC(C)C)C(CCO)C1 (stereo not drawn) ?
IMPase Li cell: 14%; ALDH1A1 block: -2%

How did COc1ccc2[nH]c3c(=S)nc[nH]c3c2c1 do in these assays?
IMPase Li cell: 2.8µM*; ALDH1A1 block: inconclusive

How did COc1ccc(NC(=S)Nc2ccc3nsnc3c2)cc1 do in these assays?
12-hLO inh: -3%; IMPase Li cell: -11%; ALDH1A1 block: 22µM*; HPGD inh: -4%; PNC assembly inh: 14

How did C[C@H]1[C@H](C)OC(=O)C[C@H](O)C[C@H](O)C[C@H](O)CC[C@H](O)[C@H](O)CC(=O)C[C@H](O)[C@H](C(=O)O)[C@H](O)C[C@H](O[C@@H]2O[C@@H](C)[C@H](O)[C@@H](N)[C@@H]2O)C=CC=CC=CC=CCCC=CC=C[C@@](C)(O)[C@H]1O do in these assays?
12-hLO inh: -10%[11.4 µM]; IMPase Li cell: 0%; ALDH1A1 block: -10%[13.5 µM]; HPGD inh: -11%

How did O=C(CNC(=O)c1cccs1)NCC(=O)OCc1c(Cl)cccc1Cl do in these assays?
12-hLO inh: -1%; IMPase cell inh: 1; IMPase Li cell: -5%[38.3 µM]; ALDH1A1 block: 5%; HPGD inh: -8%; PNC assembly inh: 81

Results for O=C(NCCCN1CCOCC1)c1ccc(NC(=O)C2COc3ccccc3O2)cc1 (stereo not drawn) ?
IMPase Li cell: 13%; ALDH1A1 block: 5%

What do the screens show for `CC(Sc1nc2ccccc2s1)C(=O)NC1CCCc2ccccc21` (stereo not drawn)?
12-hLO inh: -6%; IMPase cell inh: 9; IMPase Li cell: 14%; ALDH1A1 block: 13µM*; HPGD inh: -4%; PNC assembly inh: 21

How did Cc1ccc(O)c(N)c1 do in these assays?
12-hLO inh: -15%; IMPase Li cell: 5%; ALDH1A1 block: inconclusive; HPGD inh: -9%

Results for O=C(CCNc1ccc(Cl)c(C(F)(F)F)c1)c1ccco1 ?
12-hLO inh: -10%; IMPase cell inh: inconclusive; IMPase Li cell: 30%[38.3 µM]; ALDH1A1 block: 8.9µM*; HPGD inh: -6%; PNC assembly inh: -11

Results for O=C(COc1ccc2ccccc2c1)N1CCN(C(=O)c2ccco2)CC1 ?
IMPase Li cell: 1%; ALDH1A1 block: inconclusive

Results for COC(=O)NC(c1cccc(C)c1)C(C(C)=O)C(=O)OC (stereo not drawn) ?
ALDH1A1 block: 7%[13.5 µM]
